hNpr1 antagonist – human Npr1 receptor antagonism; P16066; HEK293 hNpr1 GloSensor cGMP, ANP-stimulated luminescence; Potency, µM (series often up to 46.3 µM), without a hit: top-dose activity change, negative = inhibition, usual class: inhibitors; 1.6% of 76,000 active; calls by dose curve; also: nearly all actives have a fitted effect of over 60% in size
Target sequence (P16066 whole entry, looked up): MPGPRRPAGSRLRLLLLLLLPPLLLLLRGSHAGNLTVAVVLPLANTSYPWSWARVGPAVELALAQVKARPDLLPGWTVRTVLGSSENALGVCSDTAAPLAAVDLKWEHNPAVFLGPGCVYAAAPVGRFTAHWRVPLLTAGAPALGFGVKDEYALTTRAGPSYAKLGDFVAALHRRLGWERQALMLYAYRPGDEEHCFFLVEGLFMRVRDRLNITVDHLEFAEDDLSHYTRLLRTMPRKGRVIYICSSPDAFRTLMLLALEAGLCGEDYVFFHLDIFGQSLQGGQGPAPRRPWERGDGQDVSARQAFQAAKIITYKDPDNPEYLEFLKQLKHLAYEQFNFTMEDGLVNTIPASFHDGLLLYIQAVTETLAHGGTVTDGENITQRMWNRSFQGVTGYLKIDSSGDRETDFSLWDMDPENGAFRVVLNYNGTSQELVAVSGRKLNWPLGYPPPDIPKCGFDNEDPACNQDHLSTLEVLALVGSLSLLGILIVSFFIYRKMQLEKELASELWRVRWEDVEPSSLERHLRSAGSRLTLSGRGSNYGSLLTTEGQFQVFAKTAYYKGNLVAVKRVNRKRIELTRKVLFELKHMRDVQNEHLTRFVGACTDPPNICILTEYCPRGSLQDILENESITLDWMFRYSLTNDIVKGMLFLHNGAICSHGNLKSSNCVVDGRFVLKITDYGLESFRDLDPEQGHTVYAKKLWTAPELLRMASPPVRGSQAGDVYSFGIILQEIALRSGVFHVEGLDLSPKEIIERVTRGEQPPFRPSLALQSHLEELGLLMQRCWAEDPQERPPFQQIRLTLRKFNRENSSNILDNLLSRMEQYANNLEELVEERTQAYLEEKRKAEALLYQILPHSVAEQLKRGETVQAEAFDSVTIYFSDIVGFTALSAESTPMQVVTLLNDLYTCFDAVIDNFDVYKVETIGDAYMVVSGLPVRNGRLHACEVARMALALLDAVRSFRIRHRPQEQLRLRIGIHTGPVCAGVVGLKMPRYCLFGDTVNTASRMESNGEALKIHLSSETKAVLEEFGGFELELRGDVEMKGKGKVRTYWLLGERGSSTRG
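Compound pre-incubated 30 min at room temperature on GloSensor-loaded HEK293 cells stably carrying hNpr1 and the pGS-40F cGMP biosensor. Stimulation uses hNppA at 0.1 nM final; luminescence is taken at baseline and 20 min post-agonist.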
3T3 cytotox – NIH 3T3 cell cytotoxicity | Potency, µM (doses to about 96.7 µM), without a hit: at the highest dose activity change, negative = cytotoxicity, hits mostly inhibitors | NIH 3T3 viability, CellTiter-Glo ATP luminescence, 48-72 h | 4.3% of 94,000 active | AID 1345082; also: nearly all actives have a fitted effect of over 55% in size
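Cytotoxicity was measured by CellTiter-Glo ATP luminescence after 48 or 72 h compound exposure at 37 °C. Mouse NIH 3T3 fibroblasts were seeded at 400 cells/well and dosed by 23 nL pin transfer.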
FLuc inh – inhibitors of firefly (Photinus pyralis) luciferase. purified P. pyralis luciferase, luminescence, biochemical. Potency, µM (series often up to 115 µM), usual class: inhibitors. 2.5% of 76,000 active. P08659; also: nearly all actives have a fitted effect of over 65% in size
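Purified P. pyralis luciferase (10nM final) in 50mM Tris acetate pH 7.5, 10mM Mg acetate, 0.01% Tween-20, 0.05% BSA with 10uM D-luciferin and 10uM ATP. Compounds titrated qHTS. Luminescence imaged on CCD.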
HEK cytotox – HEK 293 cell cytotoxicity; HEK 293 viability, ATP luminescence (CellTiter-Glo), 48-72 h; Potency, µM (titrated, usually from 115 µM), for the others: at the highest dose activity change, negative = cytotoxicity, hits mostly inhibitors; 6.6% of 94,000 active; AID 1345083; also: nearly all actives have a fitted effect of over 60% in size
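Cytotoxicity was scored by loss of ATP-coupled luminescence (CellTiter-Glo) in HEK 293 cells. Compound treatment ran 48 or 72 hr at 37 degree Celsius, 5% CO2, 95% humidity.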
* = called active by the depositor; i = inactive; ? = inconclusive; . = no result shown; ! = not active in a repeat; [ ] = dose if it differs, or a comment. Compounds with a hit are over-represented: about 11% of the library has one in this group of screens. Unless noted, calls follow the shape of the dose curve; as a rule, active = well fitted curve in the direction sought with a large enough effect; inconclusive = small, poorly fitted or top-dose-only effect, or another doubt; inactive = no such curve, though single readings can be large; an effect the other way counts as inactive or inconclusive. % is scaled to controls: 0 for no effect and ±100 for the full control effect; potency is read from the fitted curve at half-maximal effect.

SMILES	hNpr1 antagonist	3T3 cytotox	FLuc inh	HEK cytotox
O=C(O)CCC1CCCN(S(=O)(=O)c2ccccc2F)C1 (stereo not drawn)	-1%	i	i	7%
CCOCc1nc(C2CCCN(C(=O)c3cccc(C)c3)C2)no1 (stereo not drawn)	3%	-8%	i	-13%
NC(=O)[C@@H]1C[C@H]2CN(c3ccccc3)C(=O)c3cccc(c32)N1C(=O)C1CCC1	.	?	.	-12%[57.5 µM]
CN(C)c1nccnc1OC1CCN(C(=O)CC2CCCC2)C1 (stereo not drawn)	6%	-7%	35µM*	?
O=C1CCCCCN1C1CCN(Cc2cccc3ccccc23)CC1	2%[70.6 µM]	79µM*	i	79µM*
O=C(NC1CCCN(c2ccc3nnc(-c4ccccc4)n3n2)C1)c1ccccn1 (stereo not drawn)	.	?	.	28µM*
CC(=O)NCC(=O)N1CCCC(n2cc(-c3nc(-c4ccccc4)no3)nn2)C1 (stereo not drawn)	-10%	-18%	35µM*	-23%
CC1Oc2ccc(NC(=O)c3cccs3)cc2CN(Cc2ccccc2)C1=O (stereo not drawn)	-13%	?	i	25µM*
CC1(c2ccccc2)N(Cc2cccnc2)C(=O)OC12CCN(C(=O)c1ccc(Oc3ccccc3)cc1)CC2 (stereo not drawn)	-14%	?	i	25µM*
COc1ccc(C(=O)N2CCc3ccc(C(=O)NCc4cccc(F)c4)cc32)cc1	-26%	?	i	40µM*
CN1CCC(NC(=O)C(C)(C)Oc2nn(Cc3cccc(Cl)c3)c3ccccc23)CC1	-26%[70.6 µM]	32µM*	i	40µM*
CN1CCN(C(=O)C[C@@H]2CCNC[C@@H]2Cc2cc(-c3ccccc3)on2)CC1	-13%[70.6 µM]	?	i	-30%[172 µM]
CC(C)N1C(=O)C2(CCCC2)C1C(=O)NCCCN1CCCC1=O (stereo not drawn)	-3%	2%	i	1%
O=C(NC1CCN(c2cc(-c3ccc(F)cc3)[nH]n2)CC1)c1ccc(OC(F)(F)F)cc1	-20%	28µM*	i	20µM*
CNC(=O)[C@H]1C[C@H](Oc2ccccc2)CN1Cc1cccc(F)c1	-16%	-23%	i	?
COc1cccc(Cl)c1-c1nccc2c(=O)cc(N(C)C)oc12	-3%[70.6 µM]	50µM*	i	?
COc1ccc(C2(C(=O)N3CCCCCC3c3nc(C4CC4)no3)CC2)cc1 (stereo not drawn)	-15%	?	i	?
CC(C)c1ccc(CN2CCC(CNS(=O)(=O)C3CC3)C2)cc1 (stereo not drawn)	2%	-8%	i	-24%
O=C(NCc1ccccn1)C1Cn2cccc2C(=O)N1Cc1ccccc1 (stereo not drawn)	-11%	2%	i	i
Cc1ccc(C)c(S(=O)(=O)N2CCCC(Cn3c(C)nc4cccnc43)C2)c1 (stereo not drawn)	?	25µM*	i	40µM*
Cc1nn(-c2ccccc2)c2c1C(C1CC1)N(C1CCN(C(=O)c3cccc(Cl)c3)C1)C2=O (stereo not drawn)	.	?	.	25µM*
COc1cccc(-c2ccc(CN3CCCC(NC(=O)c4cccc(Cl)c4)C3)cc2)c1 (stereo not drawn)	.	32µM*	.	?
O=C(N[C@H]1CCN2C(=O)c3cc(-c4ccccc4)ccc3NC(=O)[C@H]12)c1cccs1	-17%[70.6 µM]	-17%[174 µM]	i	-23%[172 µM]
O=C1NC(=NC2CCCC2)C2(CCN(Cc3ccccc3)CC2)N1c1cc(F)cc(F)c1	.	-13%	.	-28%
CNC(=O)Nc1ccc(C)n(CC(=O)N2CCN(c3ccccc3F)CC2)c1=O	2%	i	i	8%
SMILES	hNpr1 antagonist	3T3 cytotox	FLuc inh	HEK cytotox
CCOCCNC(=O)C1CCCN(Cc2cccc(-c3ccccc3OC)c2)C1 (stereo not drawn)	.	?	.	40µM*
COc1ccccc1-c1nc2nccc(-c3ccc4c(c3)OCCCO4)n2n1	-12%	?	?	18µM*
Cc1ccc(-c2cccc(CN3CCCC3C(=O)N3CCCC(C)C3)c2)cc1Cl (stereo not drawn)	.	32µM*	.	?
CN1CCCC2(C1)CN(C)c1ccc(C(=O)NCCOc3ccccc3)cc12 (stereo not drawn)	0%[70.6 µM]	?	i	?
CC(C)CCN1CCCC2(CC(Cc3ccccc3)=NO2)C1 (stereo not drawn)	9%[70.6 µM]	-20%[138 µM]	i	100µM*
FC(F)(F)c1ccc(CN2CCC3(CC(c4cccnc4)=NO3)C2)cc1 (stereo not drawn)	.	-17%	.	?
CC(=O)N1CCN(C(=O)c2ccc3c(c2)NC(C)(CNc2ccccc2)CO3)CC1 (stereo not drawn)	-3%[70.6 µM]	-24%[138 µM]	i	?
O=C(c1ccc2nnc(-c3ccc(Cl)cc3)n2c1)N1CCN(Cc2ccccc2)CC1	.	28µM*	.	25µM*
CN(CCCN1CCCCCC1)c1nc(-c2ccncc2)nc2c1cnn2C	10%	32µM*	i	?
CCCCNC(=O)CC(c1cccc([N+](=O)[O-])c1)c1c[nH]c2ccccc12 (stereo not drawn)	-18%	?	i	?
Cc1cccc(OCCc2noc(C3CCCN3C(=O)c3n[nH]c(=O)c4ccccc34)n2)c1 (stereo not drawn)	-2%	?	i	40µM*
O=C(Nc1ccc2c(c1)OCCO2)N1CCCC1c1nc(CCOCC2CCCC2)no1 (stereo not drawn)	0%	-23%	?	?
Cc1noc(C)c1-c1cc2c(cc(C)n2CCN(C)C)c(-c2ccccc2O)n1	0%[70.6 µM]	32µM*	i	45µM*
O=C(NCC1(N2CCOCC2)CCCC1)c1cn(Cc2ccccc2Cl)nn1	1%	-2%	i	-17%
CCS(=O)(=O)c1ccc2oc([C@H]3CCN(Cc4ccc(OC)cc4)C3)nc2c1	?	?	i	63µM*
COc1ccc(OC)c(NC(=O)C2CCN(c3cnc4nccnc4c3)CC2)c1	-3%	?	i	40µM*
Cc1cc(=O)n(CC(=O)Nc2ccc(C)c(C)c2)c(N2CCc3ccccc3C2)n1	-13%	-2%	i	?
COc1ccc(C(=O)N2C[C@@H](C(N)=O)[C@H](c3n[nH]c(C)n3)C2)c(OC)n1	7%	i	i	-25%
CC(C)(C)n1c(=O)[nH]c2cccnc21	28%[70.6 µM]	i	i	3%[230 µM]
CC(C)CC(=O)Nc1ccc([C@H]2OCC(=O)N(Cc3nccn3C)[C@@H]2CO)cc1	4%[70.6 µM]	-1%[174 µM]	i	i
O=C(c1ccc(C2CCCNC2)cc1)N1CCC(Oc2cccc(F)c2)CC1 (stereo not drawn)	-14%	40µM*	i	28µM*
O=C(CCC(F)(F)F)N1CCC(Oc2cnc3c(ccn3-c3cncnc3)c2)CC1	1%[70.6 µM]	?	i	?
Cc1csc(NC(=O)c2nc3c(o2)CCN(Cc2ccc4[nH]ccc4c2)CC3)n1	-17%[70.6 µM]	?	35µM*	100µM*
O=C(Nc1ccc(Oc2cccnc2)cc1)C1CCN(CCCc2ccccc2)CC1	-12%	?	i	25µM*

Screens (PubChem)
